PubChem BioAssay (NCI)
About 79,000 compounds went through this panel and 15% of them were active in at least one assay; those are over-represented in the sample as a whole. Active and inactive are the calls of the source. No stated cut-off is given here; in the data, active means growth inhibition above about 70%; inactive means the rest.

Key:
[1] = NCI Yeast Anticancer Drug Screen. Data for the rad52 strain (AID 147);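 further: 0% = growth of vehicle-treated control cultures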; settings: S. cerevisiae rad52 mutant growth inhibition, hits give high values
Outline: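 Compounds are applied to a genetically defined yeast strain lacking normal DNA damage repair, and inhibition of growth is expressed relative to cultures given vehicle only.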

[2] = NCI Yeast Anticancer Drug Screen. Data for the wt1 strain (AID 149);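 further: 0% = growth of vehicle-treated wt1 cultures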; settings: S. cerevisiae wt1 strain (SPY 50644) growth inhibition, hits give high values
Outline: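 wt1 strain grown with compound or vehicle; inhibition taken from the growth difference.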

[3] = NCI Yeast Anticancer Drug Screen. Data for the rad50EPP+ strain (AID 151);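 further: 0% = growth of vehicle-treated control cultures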; settings: S. cerevisiae rad50 mutant strain, hits give high values
Outline: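 Compounds were applied to the rad50EPP+ yeast strain, which bears a defined DNA repair alteration, and growth inhibition was determined relative to vehicle-treated cultures.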

[4] = NCI Yeast Anticancer Drug Screen. Data for the mgt1 strain (AID 153); settings: S. cerevisiae mgt1 mutant growth inhibition, hits give high values
Outline: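 Strain: mgt1 yeast, one of a set carrying defined DNA damage repair or cell cycle control alterations. Compound-treated growth compared with vehicle.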

[5] = NCI Yeast Anticancer Drug Screen. Data for the rad50 strain (AID 155);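 further: 0% = growth of vehicle-only cultures of the same strain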; settings: S. cerevisiae rad50 strain growth inhibition, hits give high values
Outline: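 DNA repair mutant yeast, compound exposure, growth read-out; inhibition is taken relative to vehicle.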

[6] = NCI Yeast Anticancer Drug Screen. Data for the mec2-1 strain (AID 157); settings: S. cerevisiae mec2-1 strain, hits give high values
Outline: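 Strain: mec2-1 (DNA repair/cell cycle alteration). Compound exposure, then growth measured; inhibition expressed relative to vehicle.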

[7] = NCI Yeast Anticancer Drug Screen. Data for the sgs1 mgt1 strain (AID 161);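 further: 0% = growth of cultures given vehicle only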; settings: S. cerevisiae sgs1 mgt1 strain, hits give high values
Outline: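 Inhibition of yeast growth, normalised to vehicle-treated controls, is reported for a strain bearing genetic alterations in DNA damage repair.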

[8] = NCI Yeast Anticancer Drug Screen. Data for the CLN2oe strain (AID 163);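 further: 0% = growth of vehicle-only control cultures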; settings: S. cerevisiae CLN2oe strain, hits give high values
Outline: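 Growth of a genetically modified yeast strain is measured after compound exposure and compared with cultures given vehicle alone.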

[9] = NCI Yeast Anticancer Drug Screen. Data for the cln2 rad14 strain (AID 165);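 further: 0% = growth equal to vehicle treated cultures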; settings: S. cerevisiae cln2 rad14 strain, hits give high values
Outline: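 Compounds are applied to the cln2 rad14 yeast strain, and growth is then compared with that of vehicle-treated cultures to give inhibition.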

[10] = NCI Yeast Anticancer Drug Screen. Data for the bub3 strain (AID 167); settings: S. cerevisiae bub3 mutant strain, hits give high values
Outline: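 In this screen, a yeast mutant lacking normal mitotic checkpoint function is challenged with compound. Relative growth versus vehicle gives the inhibition value.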

[11] = NCI Yeast Anticancer Drug Screen. Data for the wt2 strain (AID 169);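 further: 0% = growth of vehicle-treated yeast cultures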; settings: S. cerevisiae wt2 strain growth inhibition, hits give high values
Outline: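 This strain belongs to a panel of yeast strains with defined genetic alterations in DNA damage repair or cell cycle control. Compounds are applied, and growth inhibition is measured against vehicle-treated cultures.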

[12] = NCI Yeast Anticancer Drug Screen. Data for the mlh1 strain (AID 171);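 further: 0% = growth of vehicle-treated control cultures of the same strain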; settings: S. cerevisiae mlh1 strain growth inhibition, hits give high values
Outline: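 Growth of the mutant yeast strain after compound exposure, expressed as inhibition relative to vehicle-only controls.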

[13] = NCI Yeast Anticancer Drug Screen. Data for the sgs1 strain (AID 173);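 further: 0% = growth of vehicle-only control cultures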; settings: S. cerevisiae sgs1 mutant, hits give high values
Outline: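 Growth of a yeast strain bearing a defined genetic alteration is measured after compound treatment. Inhibition is expressed relative to vehicle-only controls.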

[14] = NCI Yeast Anticancer Drug Screen. Data for the rad18 strain (AID 177); settings: S. cerevisiae rad18 mutant growth inhibition, hits give high values
Outline: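 Growth of the mutant yeast strain after compound exposure, normalised to vehicle-only cultures.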

[15] = NCI Yeast Anticancer Drug Screen. Data for the rad14 strain (AID 159);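 further: 0% = growth of vehicle-treated control cultures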; settings: S. cerevisiae rad14 strain growth inhibition, hits give high values
Outline: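 DNA repair-defective yeast, compound-exposed; % growth inhibition derived by comparison with vehicle-treated controls.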

[16] = NCI Yeast Anticancer Drug Screen. Data for the mlh1 rad18 strain (AID 175); settings: S. cerevisiae mlh1 rad18 strain growth inhibition, hits give high values
Outline: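 Read-out is yeast growth inhibition, calculated against vehicle-only controls. The compound was applied to a strain engineered with DNA damage repair alterations.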

[17] = at 5.0 µM (retest, dose inferred, filed as 0.5)
[18] = at 50.0 µM (retest, dose inferred, filed as 5.0)

Measured: growth inhibition

C[Si](C)(C)CNC(=O)OCc1ccccc1
active: [10]; at 33.0 µM 83% | [10]; [18] 93% | [10]; at 50.0 µM 93.5% | [10]; at 100.0 µM 94%
inactive: [1]; at 1.2 µM -1% | [1]; at 3.7 µM -4% | [1]; at 11.0 µM 6% | [1]; at 33.0 µM 2% | [1]; at 100.0 µM 16% | [2]; at 1.2 µM 2% | [2]; at 3.7 µM -2% | [2]; at 11.0 µM -3% | [2]; at 33.0 µM -4% | [2]; at 100.0 µM -3% | [3]; at 1.2 µM 1% | [3]; at 3.7 µM -1% | [3]; at 11.0 µM 10% | [3]; at 33.0 µM 21% | [3]; at 100.0 µM 41% | [4]; at 1.2 µM 7% | [4]; at 3.7 µM 5% | [4]; at 11.0 µM -5% | [4]; at 33.0 µM -4% | [4]; at 100.0 µM 12% | [5]; at 1.2 µM 1% | [5]; at 3.7 µM -10% | [5]; [17] -1% | [5]; at 11.0 µM 1% | [5]; at 33.0 µM 19% | [5]; [18] -8% | [5]; at 50.0 µM 37.1% | [5]; at 100.0 µM 56% | [6]; at 1.2 µM -2% | [6]; at 3.7 µM -3% | [6]; [17] -1% | [6]; at 11.0 µM 1% | [6]; at 33.0 µM 1% | [6]; [18] 32% | [6]; at 50.0 µM 21.9% | [6]; at 100.0 µM 11% | [7]; [17] -8% | [7]; [18] -13% | [7]; at 50.0 µM 4.25% | [8]; at 1.2 µM -3% | [8]; at 3.7 µM -3% | [8]; at 11.0 µM 7% | [8]; at 33.0 µM 4% | [8]; at 100.0 µM 5% | [9]; [17] 14% | [9]; [18] 20% | [9]; at 50.0 µM -22.8% | [10]; at 1.2 µM 4% | [10]; at 3.7 µM 15% | [10]; [17] 6% | [10]; at 11.0 µM 35% | [11]; at 1.2 µM -1% | [11]; at 3.7 µM -1% | [11]; at 11.0 µM -1% | [11]; at 33.0 µM 0% | [11]; at 100.0 µM 3% | [12]; at 1.2 µM 3% | [12]; at 3.7 µM -7% | [12]; at 11.0 µM 4% | [12]; at 33.0 µM 18% | [12]; at 100.0 µM 38% | [13]; at 1.2 µM 1% | [13]; at 3.7 µM -1% | [13]; at 11.0 µM 1% | [13]; at 33.0 µM 1% | [13]; at 100.0 µM 4% | [14]; at 1.2 µM -3% | [14]; at 3.7 µM -2% | [14]; at 11.0 µM 8% | [14]; at 33.0 µM 17% | [14]; at 100.0 µM 49%

COc1cc(CC2CC(c3ccc4c(c3)OCO4)OC2=O)cc(OC)c1OC (stereo not drawn)
inactive: [1]; at 1.2 µM -1% | [1]; at 3.7 µM -1% | [1]; at 11.0 µM 1% | [1]; at 33.0 µM 3% | [1]; at 100.0 µM 7% | [2]; at 1.2 µM -2% | [2]; at 3.7 µM -3% | [2]; at 11.0 µM -4% | [2]; at 33.0 µM -3% | [2]; at 100.0 µM 0% | [3]; at 1.2 µM -2% | [3]; at 3.7 µM -1% | [3]; at 11.0 µM 0% | [3]; at 33.0 µM 3% | [3]; at 100.0 µM 8% | [5]; at 1.2 µM 0% | [5]; at 3.7 µM 1% | [5]; [17] -6% | [5]; at 11.0 µM 3% | [5]; at 33.0 µM 8% | [5]; [18] 12% | [5]; at 50.0 µM -10.2% | [5]; at 100.0 µM 13% | [6]; at 1.2 µM 0% | [6]; at 3.7 µM -2% | [6]; [17] 6% | [6]; at 11.0 µM 2% | [6]; at 33.0 µM 7% | [6]; [18] 11% | [6]; at 50.0 µM -13.4% | [6]; at 100.0 µM 16% | [15]; at 1.2 µM -2% | [15]; at 3.7 µM -3% | [15]; at 11.0 µM -1% | [15]; at 33.0 µM 4% | [15]; at 100.0 µM 12% | [7]; [17] 2% | [7]; [18] 6% | [7]; at 50.0 µM -2.9% | [8]; at 1.2 µM 2% | [8]; at 3.7 µM 1% | [8]; at 11.0 µM 5% | [8]; at 33.0 µM 7% | [8]; at 100.0 µM 15% | [9]; [17] -1% | [9]; [18] 7% | [9]; at 50.0 µM 1.35% | [10]; at 1.2 µM 15% | [10]; at 3.7 µM 28% | [10]; [17] 24% | [10]; at 11.0 µM 43% | [10]; at 33.0 µM 58% | [10]; [18] 54% | [10]; at 50.0 µM 38.5% | [11]; at 1.2 µM -2% | [11]; at 3.7 µM -4% | [11]; at 11.0 µM -3% | [11]; at 33.0 µM -5% | [11]; at 100.0 µM 0% | [12]; at 1.2 µM -4% | [12]; at 3.7 µM -3% | [12]; at 11.0 µM -1% | [12]; at 33.0 µM 3% | [12]; at 100.0 µM 11% | [13]; at 1.2 µM -2% | [13]; at 3.7 µM -2% | [13]; at 11.0 µM -2% | [13]; at 33.0 µM 0% | [13]; at 100.0 µM 9% | [16]; [17] -2% | [16]; [18] 8% | [16]; at 50.0 µM 18.2% | [14]; at 1.2 µM -4% | [14]; at 3.7 µM -3% | [14]; at 11.0 µM -1% | [14]; at 33.0 µM 0% | [14]; at 100.0 µM 10%
active: [10]; at 100.0 µM 82%
